From the supplement of paper PMC8728848 come the findings set out here.

Common to all, as to experiment: glycan array binding signal (z-score within array); higher = stronger binding
Common to all, as to conditions: glycan notation: IUPAC condensed, linker removed

Assay [1] concerns the target GlcNAc(b1-3)[GlcNAc(b1-6)]GalNAc. The gist of the method:
(§1)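 Negative Z-scores can be read as non-binding. The Z-score is calculated within each array and then averaged across arrays of one protein sequence at different concentrations or buffers and across linkers. Arrays, 3228 in all, were curated from the Consortium for Functional Glycomics database and kept only where the protein sequence was available.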

Assay [2] concerns the target GlcNAc(b1-4)GlcNAc(b1-4)GlcNAc(b1-4)GlcNAc(b1-4)GlcNAc(b1-4)GlcNAc. In short, it runs like this:
as §1

In a further assay the target is Kdn(a2-6)Gal(b1-4)GlcNAc. In short, it runs like this:
as §1

The target in assay [3] is Man(a1-2)Man(a1-2)Man(a1-3)Man. The gist of the method: as §1
Assay [4] addresses Man(a1-2)Man(a1-3)[Man(a1-2)Man(a1-6)]Man. The gist of the method: as §1
Assay [5] has as its target Man(a1-3)[Man(a1-6)]Man(a1-6)[Man(a1-3)]Man(b1-4)GlcNAc(b1-4)GlcNAc. In short, it runs like this: as §1
A further assay addresses MurNAc(b1-4)GlcNAc. The gist of the method:
as §1

The target of assay [6] is Neu5Ac(a2-3)Gal(b1-4)GlcNAc(b1-2)Man(a1-3)[GlcNAc(b1-4)][Neu5Ac(a2-3)Gal(b1-4)GlcNAc(b1-2)Man(a1-6)]Man(b1-4)GlcNAc(b1-4)GlcNAc. The gist of the method: as §1
Assay [7] addresses Neu5Ac(a2-3)Gal(b1-4)GlcNAc(b1-3)Gal(b1-4)GlcNAc. In short, it runs like this: as §1
Assay [8] concerns the target Neu5Ac(a2-3)Gal(b1-4)GlcNAc(b1-3)Gal(b1-4)GlcNAc(b1-3)[Neu5Ac(a2-3)Gal(b1-4)GlcNAc(b1-3)Gal(b1-4)GlcNAc(b1-6)]GalNAc. In short, it runs like this:
as §1

Assay [9] has as its target Neu5Ac(a2-3)Gal(b1-4)GlcNAc(b1-3)[Neu5Ac(a2-3)Gal(b1-4)GlcNAc(b1-6)]GalNAc. The gist of the method: as §1
Assay [10] concerns the target Neu5Ac(a2-3)Gal(b1-4)[Fuc(a1-3)]GlcNAc(b1-3)GalNAc. The gist of the method:
as §1

For assay [11], the target named is Neu5Ac(a2-6)Gal(b1-4)GlcNAc(b1-2)Man(a1-3)Man(b1-4)GlcNAc(b1-4)GlcNAc. The gist of the method: as §1
Assay [12] concerns the target Neu5Ac(a2-6)Gal(b1-4)GlcNAc(b1-2)Man(a1-3)[Gal(b1-4)GlcNAc(b1-2)Man(a1-6)]Man(b1-4)GlcNAc(b1-4)GlcNAc. The gist of the method: as §1
Assay [13] has as its target Neu5Ac(a2-6)Gal(b1-4)GlcNAc(b1-2)[Neu5Ac(a2-6)Gal(b1-4)GlcNAc(b1-4)]Man(a1-3)[GlcNAc(b1-4)][Neu5Ac(a2-6)Gal(b1-4)GlcNAc(b1-2)[Neu5Ac(a2-6)Gal(b1-4)GlcNAc(b1-6)]Man(a1-6)]Man(b1-4)GlcNAc(b1-4)GlcNAc. In short, it runs like this:
as §1

The target in assay [14] is Neu5Ac(a2-6)Gal(b1-4)GlcNAc(b1-2)[Neu5Ac(a2-6)Gal(b1-4)GlcNAc(b1-6)]Man(a1-6)[Neu5Ac(a2-6)Gal(b1-4)GlcNAc(b1-2)Man(a1-3)][GlcNAc(b1-4)]Man(b1-4)GlcNAc(b1-4)GlcNAc. In short, it runs like this:
as §1

Assay [15] has as its target Neu5Ac(a2-6)Gal(b1-4)GlcNAc(b1-3)Gal(b1-4)GlcNAc. The gist of the method:
as §1

In assay [16] the target is Neu5Ac(a2-6)Gal(b1-4)GlcNAc(b1-3)Gal(b1-4)GlcNAc(b1-3)[Neu5Ac(a2-6)Gal(b1-4)GlcNAc(b1-3)Gal(b1-4)GlcNAc(b1-6)]GalNAc. In short, it runs like this: as §1
Assay [17] addresses Neu5Ac(a2-6)Gal(b1-4)GlcNAc(b1-6)[Gal(b1-3)GlcNAc(b1-3)]Gal(b1-4)Glc. The gist of the method:
as §1

Assay [18] addresses Neu5Ac(a2-8)Neu5Ac(a2-8)Neu5Ac. In short, it runs like this:
as §1

The target in assay [19] is Neu5Gc(a2-8)Neu5Gc(a2-6)Gal(b1-4)GlcNAc. The gist of the method:
as §1

The full list was thinned out, with the strongest signals kept by preference.

B1: EfCBM33A (Enterococcus faecalis), Q838S1 (protein)
chain: MKKSLLTIVLAFSFVLGGAALAPTVSEAHGYVASPGSRAFFGSSAGGNLNTNVGRAQWEPQSIEAPKNTFITGKLASAGVSGFEPLDEQTATRWHKTNITTGPLDITWNLTAQHRTASWDYYITKNGWNPNQPLDIKNFDKIASIDGKQEVPNKVVKQTINIPTDRKGYHVIYAVWGIGDTVNAFYQAIDVNIQ
On to B1, for which the “glycan array binding signal (z-score)” value was -0.941 in assay [1]; 0.083 in [2]; 0.328 with Kdn(a2-6)Gal(b1-4)GlcNAc; -0.162 in [3]; 0.783 in assay [4]; 0.455 in assay [5]. Further, the “glycan array binding signal (z-score)” value with MurNAc(b1-4)GlcNAc is 0.631; in [6], 0.122; in [7] it was -0.177; in assay [8], 7.32; in assay [9], 3.14; in assay [10], 2.79. Further, the “glycan array binding signal (z-score)” value in assay [11] is 2.04; in assay [12] it was 0.519; in assay [13], 2.16; in [14], 0.103; in [15], 2.76; in assay [16], 0.687. Also, the “glycan array binding signal (z-score)” value is -0.451 in assay [17], 0.016 in assay [18] and -0.736 in assay [19].
